This note sets out measurements from PubChem BioAssay (NCATS).

Structures are written as SMILES. Inconclusive results are not listed. Active and inactive are the calls of the source. Calls follow the shape of the dose curve; as a rule, active = well fitted inhibition curve with a large enough effect; inconclusive = small, poorly fitted or top-dose-only effect; inactive = no such curve, though single readings can be large or run the other way.
% is scaled to controls: 0 for no effect and ±100 for the full control effect.

Chain of Cytochrome P450 3A7 (Homo sapiens) (P24462 whole entry, looked up): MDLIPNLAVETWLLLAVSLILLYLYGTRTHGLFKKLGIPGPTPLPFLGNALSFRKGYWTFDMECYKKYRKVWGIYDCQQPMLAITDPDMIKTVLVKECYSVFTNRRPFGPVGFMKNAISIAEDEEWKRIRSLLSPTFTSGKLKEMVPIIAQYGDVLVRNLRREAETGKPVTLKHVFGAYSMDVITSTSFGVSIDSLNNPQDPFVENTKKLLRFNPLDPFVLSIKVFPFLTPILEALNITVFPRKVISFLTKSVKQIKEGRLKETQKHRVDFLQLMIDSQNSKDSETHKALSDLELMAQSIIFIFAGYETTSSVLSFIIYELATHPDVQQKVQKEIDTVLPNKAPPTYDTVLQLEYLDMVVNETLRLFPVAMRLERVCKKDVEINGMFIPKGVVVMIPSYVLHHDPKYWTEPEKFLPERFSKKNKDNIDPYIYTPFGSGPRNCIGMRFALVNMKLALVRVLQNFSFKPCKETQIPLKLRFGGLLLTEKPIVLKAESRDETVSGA

For the assay, the target named is Cytochrome P450 3A7 (Homo sapiens) (UniProt P24462). Briefly: Cytochrome P450 family 3 subfamily A member 7 (CYP3A7) small molecule antagonists: luciferase biochemical qHTS assay (AID 1963596). Also: nearly all actives have a fitted effect of over 40% in size. The conditions noted are these: P450-Glo CYP3A7 enzyme luminescence, 1 h; series mostly up to 57.4 µM; activity change, negative = inhibition: at the top concentration. From the text:
National Center for Advancing Translational Sciences [NCATS] Assay Overview: Cytochrome P450 (CYP) enzymes are membrane-bound hemeproteins that play a key role in metabolism of drugs and xenobiotics. The CYP3A subfamily is the most abundant, representing 30% of the total adult hepatic CYP content, whereas CYP3A7 is found predominantly in human fetal liver and accounts up to 50% of the total fetal hepatic CYP content. Testing the effect of chemicals on CYP isozymes is useful to minimize the adverse drug reactions and toxicities in the drug development process. Chemicals were tested for their effect on CYP enzyme activities by using P450-Glo (TM) screening systems (Promega Corporation, Madison, WI). These systems provide a luminescent method containing proluciferin substrates and are converted to luciferin products by CYP isozymes. The luciferin products formed are detected with a luciferin detection reagent, and the amount of light produced is proportional to CYP activity. P450-Glo (TM) CYP3A7 screening system (Catalog. No. V8812) was used to detect the compounds that interfere with CYP3A7 activity. The positive control compound used for CYP3A7 assay is ketoconazole (Sigma-Aldrich, St. Louis, MO).
Assay Protocol Summary: Two ul of enzyme-substrate mix was dispensed into medium binding white/solid 1536-well plates (Greiner Bio-One North America Inc., Monroe, NC) using a Flying Reagent Dispenser (FRD, Aurora Discovery, San Diego, CA). Compounds dissolved in DMSO, and positive control (ketoconazole) were transferred to the assay plates at 23 nl using a Pintool station (Wako, San Diego, CA). The assay plates were incubated at room temperature for 10 min. Then 2 ul of NADPH regeneration solution was added to each well of the assay plates using an FRD and incubated at room temperature for 1 h. The reaction was stopped by adding 4 ul of detection reagent using an FRD and after 20 min incubation at room temperature the luminescence signal was measured using a ViewLux plate reader (Perkin Elmer, Shelton, CT). Data were expressed as relative luminescence units.
In general terms: Quantitative high-throughput screening tests each substance at several concentrations.
With `O=C(O)c1cc(-c2ccccc2)nc2ccccc12`, the “activity change, negative = inhibition” value is 3.96% (inactive).
As for `CC(C)(C)C(=O)NCCCC(=O)O`, the “activity change, negative = inhibition” value is 2.27% (inactive).
On to `CCC[C@H](N[C@@H](C)C(=O)N1[C@H](C(=O)O)C[C@@H]2CCCC[C@@H]21)C(=O)O`, for which the “activity change, negative = inhibition” value was -15.9% (inactive).
Turning to `COc1ccc(-n2c(SCC#N)nc3sc4c(c3c2=O)CCCC4)cc1`, the “activity change, negative = inhibition” value is 14.6% (inactive).
The same measure, in the same setting: to `[O-][n+]1cccc(CO)c1` belongs -4.27% (inactive); to `O=C(OOC(=O)c1ccccc1)c1ccccc1`, -1.42% (inactive); to `COc1ccc(C2C(=O)c3ccccc3C2=O)cc1`, -27.9% (inactive).
As to `C[C@@H]1CCNC(=O)c2cc3ccc(C(=O)Nc4nc5ccccc5n4CCCN(C)C)cc3n21`, the “activity change, negative = inhibition” value was -16.4% (inactive).
With `Cc1cc(C(C)(C)C)c(O)c(C(C)(C)C)c1`, the “activity change, negative = inhibition” value is -0.993% (inactive).
On the same count and under the same terms, the value for `COc1cc(OC)nc(O[C@H](C(=O)O)C(OC)(c2ccccc2)c2ccccc2)n1` was 1.99% (inactive).
Take `Cc1nnc(NS(=O)(=O)c2ccc(N)cc2)s1`: the “activity change, negative = inhibition” value was -29.5% (inactive).
On to `O=c1oc2c(O)c(O)cc3c(=O)oc4c(O)c(O)cc1c4c23`, for which the “activity change, negative = inhibition” value is -0.112% [at 23.9 µM] (inactive).
Still for that read-out and setting: the value for `CCCNC(=O)Nc1ccc(Oc2ncnc3cc(OC)c(OC)cc23)cc1Cl` was 0% (inactive); that for `C=CC(=O)Nc1cc(Nc2nccc(-c3c[nH]c4ccccc34)n2)c(OC)cc1N(C)CCN(C)C` was 0% (inactive); that for `Cc1sccc1Br` was -5.51% (inactive).
Consider `[Cl][In]([Cl])[Cl]`, for which the “activity change, negative = inhibition” value was 17.9% [at 115 µM] (inactive).
For `CC(N)C12CC3CC(CC(C3)C1)C2` (stereo not given), the “activity change, negative = inhibition” value was -16.8% (inactive).
For `O=C(Cn1c(=O)n(-c2ccc(Cl)cc2)c(=O)c2oc3ccccc3c21)Nc1ccccc1`, the “activity change, negative = inhibition” value was -11.9% (inactive).
As for `Cn1c(=O)c2c(ncn2CC(O)CO)n(C)c1=O` (stereo not given), the “activity change, negative = inhibition” value is -0.234% (inactive).
With `COc1ccc(C(=O)NCc2ccc(OCCN(C)C)cc2)cc1OC`, the “activity change, negative = inhibition” value was -20% (inactive).
As to `O=C(NCC(O)CO)c1ccncc1Nc1ccc(I)cc1F` (stereo not given), the “activity change, negative = inhibition” value was -28.1% (inactive).
With `C[C@H]1O[C@@H](O[C@H]2CC[C@@]3(C)[C@H](CC[C@@H]4[C@@H]3C[C@@H](O)[C@]3(C)[C@@H](C5=CC(=O)OC5)CC[C@]43O)C2)C[C@H](O)[C@@H]1O[C@H]1C[C@H](O)[C@H](O[C@H]2C[C@H](O)[C@H](O[C@@H]3O[C@H](CO)[C@@H](O)[C@H](O)[C@H]3O)[C@@H](C)O2)[C@@H](C)O1`, the “activity change, negative = inhibition” value was 5.44% (inactive).
Take `Cc1c(NC(=O)c2cccnc2)c(=O)n(-c2ccccc2)n1C`: the “activity change, negative = inhibition” value is -1.27% (inactive).
Still for that read-out and setting: to `CCc1ccccc1OC[C@@H](O)CN[C@H]1CCCc2ccccc21` belongs 0% (inactive).
Consider `CC(N=C(NC#N)Nc1ccncc1)C(C)(C)C` (stereo not given), for which the “activity change, negative = inhibition” value was -26.7% (inactive).
In the case of `CC(C)C[C@@H](C(=O)N[C@@H](Cc1ccc(OCc2ccccc2)cc1)C(=O)NC(C)(C)C)N(C)Cc1ccc(C(C)(C)C)cc1`, the “activity change, negative = inhibition” value was -26.4% (inactive).
Regarding `Cc1onc(-c2ccccc2)c1C(=O)N1CCN(c2ccc([N+](=O)[O-])cc2Cl)CC1`, the “activity change, negative = inhibition” value was -5.76% (inactive).
The same measure, in the same setting: to `COC(=O)C(CN)c1c[nH]c2ccc(OC)cc12` (stereo not given) belongs 20.6% (inactive).
Regarding `CC(C)CC(=O)Nc1n[nH]c2c1CN(C(=O)C1CCN(C)CC1)C2(C)C`, the Potency result was “inactive”.
Regarding `CC(C)(C)NC[C@H](O)COc1cccc2c1CCCC2=O`, the “activity change, negative = inhibition” value is 3.58% (inactive).
Take `COc1nccc(-c2c(-c3ccc(F)cc3)ncn2C2CCC(O)CC2)n1` (stereo not given): the “activity change, negative = inhibition” value was 0% (inactive).
Same read-out and setting: to `NCCNCCNCCN` belongs 18.8% (inactive); to `C[N+](C)(C)CCOC(N)=O`, 11% (inactive).
For the compound `COc1ccccc1N1CCN(CCCNc2cc(=O)n(C)c(=O)n2C)CC1`, the “activity change, negative = inhibition” value is -2.55% (inactive).
Turning to `O=C(O)c1cccc(-c2ccc(-c3cn(C(=O)N4CCCCC4Cc4ccccc4)nn3)cc2)c1` (stereo not given), the “activity change, negative = inhibition” value is 0% (inactive).
Turning to `O=C1CC(c2ccc(Cl)cc2)CC(=O)N1`, the “activity change, negative = inhibition” value was -7.36% (inactive).
Turning to `CC1(C)CO[C@@H](CC(=O)O)CN1`, the “activity change, negative = inhibition” value is 17.9% (inactive).
On to `O=C(O)Cn1cnnn1`, for which the “activity change, negative = inhibition” value was -3.92% (inactive).
On the same count and under the same terms, the value for `O=C(O)c1ccc(OCCCOc2ccc(C(=O)O)cc2)cc1` was -19.7% (inactive); that for `CNc1nc(C)nc(N[C@H]2CCC[C@@H](C(=O)NCc3ccc(C#N)cc3C(F)(F)F)C2)n1` was 4.59% (inactive).
